{"source": "the supplement of paper PMC8699584", "key": {"[1]": {"tested_on": "Molm13", "experiment": "cell viability relative to DMSO control (bortezomib = 0%); higher = less growth inhibition", "conditions": "10 nM; 72 h", "outline": "(§1)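 Cell viability was assessed by CellTiter-Glo luminescence. Acute myeloid leukemia cells were seeded at 1000 cells per well in 50 µL on a 384-well library of 679 compounds at a single 10 nM dose for 72 h. Per-plate linear regression set DMSO-treated cells at 100% and positive-control-treated cells at 0%.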"}, "[2]": {"tested_on": "Mv4-11", "experiment": "cell viability relative to DMSO control (bortezomib = 0%); higher = less growth inhibition", "conditions": "10 nM; 72 h", "outline": "as §1"}}, "note": "± gives the standard deviation of the averaged measurements.", "data": [{"smiles": "O=C1NC(=O)/C(=C/c2ccc(-c3ccc(F)cc3O)o2)S1", "values": [{"measurement": "cell viability", "setting": "[1]", "result": "106 ± 2.7", "unit": "%"}, {"measurement": "cell viability", "setting": "[2]", "result": "95.5 ± 9.9", "unit": "%"}]}, {"smiles": "N#CC1(c2ccc(NC(=O)c3cccnc3NCc3ccncc3)cc2)CCCC1", "note": "[Apatinib]", "values": [{"measurement": "cell viability", "setting": "[1]", "result": "113 ± 10", "unit": "%"}, {"measurement": "cell viability", "setting": "[2]", "result": "110 ± 1.5", "unit": "%"}]}, {"smiles": "Oc1cccc(Nc2ncc(F)c(Nc3cccc(O)c3)n2)c1", "values": [{"measurement": "cell viability", "setting": "[1]", "result": "83 ± 15", "unit": "%"}, {"measurement": "cell viability", "setting": "[2]", "result": "96.5 ± 16", "unit": "%"}]}, {"smiles": "Cc1cccc(/C=N/Nc2cc(N3CCOCC3)n3nc(-c4ccncc4)cc3n2)c1", "values": [{"measurement": "cell viability", "setting": "[1]", "result": "95.5 ± 11", "unit": "%"}, {"measurement": "cell viability", "setting": "[2]", "result": "122 ± 4.4", "unit": "%"}]}, {"smiles": "CCS(=O)(=O)N1CC(CC#N)(n2cc(-c3ncnc4[nH]ccc34)cn2)C1", "note": "[Baricitinib†(Phosphate)]", "values": [{"measurement": "cell viability", "setting": "[1]", "result": "112 ± 13", "unit": "%"}, {"measurement": "cell viability", "setting": "[2]", "result": "115 ± 5.4", "unit": "%"}]}, {"smiles": "Nc1nc(NC2CC2)cc(-c2cccc(Cl)c2Cl)n1", "values": [{"measurement": "cell viability", "setting": "[1]", "result": "115 ± 8.1", "unit": "%"}, {"measurement": "cell viability", "setting": "[2]", "result": "96.9 ± 4.4", "unit": "%"}]}, {"smiles": "N#Cc1c(O)c2c(-c3ccc(-c4ccccc4O)cc3)csc2[nH]c1=O", "values": [{"measurement": "cell viability", "setting": "[1]", "result": "111 ± 27", "unit": "%"}, {"measurement": "cell viability", "setting": "[2]", "result": "93.9 ± 14", "unit": "%"}]}, {"smiles": "CC(C)(C)c1cc(C=C(C#N)C(N)=S)cc(C(C)(C)C)c1O", "values": [{"measurement": "cell viability", "setting": "[1]", "result": "108 ± 5.4", "unit": "%"}, {"measurement": "cell viability", "setting": "[2]", "result": "111 ± 3.4", "unit": "%"}]}, {"smiles": "COc1ccc(-c2cnc3c(-c4cccc5ncccc45)cnn3c2)cc1", "values": [{"measurement": "cell viability", "setting": "[1]", "result": "103 ± 12", "unit": "%"}, {"measurement": "cell viability", "setting": "[2]", "result": "103 ± 1.6", "unit": "%"}]}, {"smiles": "FC(F)(F)c1ccc(CNc2ccc(Cc3c[nH]c4ncc(Cl)cc34)cn2)cc1", "values": [{"measurement": "cell viability", "setting": "[1]", "result": "112.2 ± 0.43", "unit": "%"}, {"measurement": "cell viability", "setting": "[2]", "result": "106 ± 19", "unit": "%"}]}, {"smiles": "CC1(C)CN(C(=O)c2ccc(-c3cccc4nc(NC(=O)C5CC5)nn34)cc2)C1", "note": "[Solcitinib]", "values": [{"measurement": "cell viability", "setting": "[1]", "result": "115 ± 6.5", "unit": "%"}, {"measurement": "cell viability", "setting": "[2]", "result": "114 ± 3.3", "unit": "%"}]}, {"smiles": "Oc1cc(O)cc(/C=C/c2ccc(O)c(O)c2)c1", "note": "[Piceatannol]", "values": [{"measurement": "cell viability", "setting": "[1]", "result": "101 ± 6.1", "unit": "%"}, {"measurement": "cell viability", "setting": "[2]", "result": "108 ± 11", "unit": "%"}]}, {"smiles": "CC(C)CCN1c2nc(Nc3cc(F)c(O)c(F)c3)ncc2N(C)C(=O)C1C", "note": "(stereo not given)", "values": [{"measurement": "cell viability", "setting": "[1]", "result": "100 ± 14", "unit": "%"}, {"measurement": "cell viability", "setting": "[2]", "result": "114 ± 6.3", "unit": "%"}]}, {"smiles": "O=C1NCCc2[nH]c(-c3ccncc3)cc21", "values": [{"measurement": "cell viability", "setting": "[1]", "result": "115 ± 14", "unit": "%"}, {"measurement": "cell viability", "setting": "[2]", "result": "115 ± 6.7", "unit": "%"}]}, {"smiles": "CCCCNc1ncc(C(=O)NCc2ccc(-n3ccnc3)cc2)c(NC2CCC(O)CC2)n1", "note": "(stereo not given)", "values": [{"measurement": "cell viability", "setting": "[1]", "result": "103 ± 5.1", "unit": "%"}, {"measurement": "cell viability", "setting": "[2]", "result": "115.2 ± 0.28", "unit": "%"}]}]}
